# KDM5B inhibitor = inhibitors of human KDM5B histone demethylase. Q9UGL1. KDM5B demethylase, FDH-coupled NADH fluorescence (FDH is formaldehyde dehydrogenase). Potency, µM (top dose mostly 57.7 µM), most hits filed as inhibitors. 2.6% of 220,000 active; active = well fitted inhibition curve with a large enough effect; inconclusive = small, poorly fitted or top-dose-only effect; inactive = no such curve, though single readings can be large or run the other way; note: potency is the fitted concentration of half-maximal effect; 0% is about no effect; nearly all actives have a fitted effect of over 70% in size
#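 Here, H3K4me3 peptide (12.5 µM in substrate mix) is demethylated by KDM5BΔAP, 200 nM final, after 10 min compound exposure. Formaldehyde product is coupled through FDH (0.25 U/mL in mix) to NADH fluorescence; 30-min ΔRFU feeds dose-response curves.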
# IP6K1 inhibitor = IP6K1 kinase inhibition | Q92551 | IP6K1 kinase, ADP-Glo luminescence, 2 h; active compounds read low | activity change, % (series mostly up to about 58 µM) | 0.81% of 140,000 active | AID 1645851; in the data active = activity change below about -25%; note: % is set by controls: 0 for no effect and ±100 for the full control effect
#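 ADP-Glo luminescence measures ADP made by human IP6K1 during a 2 h RT reaction with ATP/IP6 (mix at 1.3 mM/130 uM); top library doses 57.5 and 19.1 uM final.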
# Starred values were filed as active, the others as inactive; i = inactive; u = inconclusive; x = no result shown. Shown are actives, neighbours in structure and some others; about 2.8% of the full set was active somewhere.
SMILES,KDM5B inhibitor,IP6K1 inhibitor
O=C(Cc1c[nH]c2ncc(-c3cccc(OC(F)(F)F)c3)cc12)NCc1cccnc1,28.2µM*,-12.9
CNC(=O)c1cn2cc(-c3cccc(C(F)(F)F)c3)sc2n1,x,16.1
CC(C)c1ccc(CC(=O)N2CCCc3ncc(C(=O)Nc4cccnc4)cc32)cc1,u,-21.6
O=C(C1CC1)N1CCN(c2nc3ncccc3o2)CC1,u,1.7
O=C([C@@H]1CCCN1Cc1cc(=O)c2cc(F)ccc2[nH]1)N1CCCCC1,28.2µM*,8.7
CCc1ccc(C(=O)NCc2nnc3cc(-c4nc(C)no4)ccn23)cc1,u,25.3
Cc1ccc(Nc2ccnc(N3CCCC(C(=O)NCc4cccc(F)c4)C3)n2)cc1 (configuration not stated),x,-13.0
C=Cc1cc2oc(-c3ccc(O)c(F)c3)nc2cc1O,x,-23.6
O=C(NCCc1cccc(F)c1)C1CC(=O)N(c2n[nH]c3cccc(F)c23)C1 (configuration not stated),22.4µM*,17.6
COc1ccc(-c2ccc3nnc(CNC(=O)c4ccc(F)c(Cl)c4)n3n2)cc1,28.2µM*,-1.4
CC(=O)c1ccc(NS(=O)(=O)c2ccc3[nH]c4c(c3c2)CCCCCC4)cc1,i,-8.8
CC(=O)N[C@@H]1CN(Cc2cc(=O)n3[nH]cnc3n2)C[C@H]1c1ccc(C)o1,22.4µM*,20.6
CC(C)c1noc(-c2cccn3c(CNC(=O)c4ccco4)nnc23)n1,22.4µM*,-2.0
COc1ccc(N2CC(COc3ccccc3)Oc3ncccc3C2=O)cc1 (configuration not stated),x,15.5
CN(C)c1cccc(C(=O)NC2CCN(c3cc(-c4ccccc4)[nH]n3)CC2)c1,20µM*,15.1
COc1cccc(NC(=O)c2ccc(-c3nnc4ccc(NC(=O)C5CCC5)cn34)cc2)c1,25.1µM*,-9.0
O=C1NCCN2CC3(CCN(C(=O)Nc4ccccc4F)CC3)CC12 (configuration not stated),u,-13.0
COc1cccc(Cl)c1-c1nccc2c(=O)cc(N(C)C)oc12,i,-17.9
Cc1ccc(OCCCCn2c(CCNC(=O)C(C)(C)C)nc3ccccc32)cc1,i,-0.6
Cc1ccc(C)c(Nc2nnc(-c3ccc(C)c(S(N)(=O)=O)c3)c3ccccc23)c1,i,x
CNC(=O)c1cc(C2CC2)nc2c1c(C1CCN(C(=O)NC3CCCC3)C1)nn2C (configuration not stated),x,-3.1
O[C@@H]1CN(Cc2ccc(-n3cccn3)cc2)CC[C@H]1c1ccc(F)cc1,u,-2.3
CC(C)(C)C(=O)NC1CCN(Cc2ccc(-c3ccsc3)cc2)C1 (configuration not stated),x,-1.0
O=C(O)c1ccnc(-c2ccnc(-c3ncccn3)n2)c1,i,12.8
O=c1cc(N2CCOCC2)oc2c(-c3cccc(F)c3)nccc12,39.8µM*,-12.3
SMILES,KDM5B inhibitor,IP6K1 inhibitor
CC(C)=C1C[C@@]2(C)C(=CC1=O)CC[C@@H](OC(=O)/C(C)=C/CO)[C@@H]2C,x,16.0
CC(C)(Oc1nn(CC2CC2)c2ccc(CN3CCCC3)cc12)C(=O)Nc1cccnc1,28.2µM*,-4.2
O=C(Cc1c[nH]c2ncc(-c3cccnc3)cc12)NC1CC1,i,-11.5
Cc1cccc(N2CCN(c3cc(C(=O)O)c4cc(NC(=O)c5ccccc5)ccc4n3)CC2)c1,i,x
O=C(c1nccc2ccccc12)N1CCC(c2noc(C3CC3)n2)C1 (configuration not stated),i,2.2
O=[S+]([O-])(c1cccc(C(F)(F)F)c1)N1CCCN(c2ccnc3ccnn23)CC1,x,-7.1
Cc1noc(-c2ccn3c(CNC(=O)c4ccc5ccccc5n4)nnc3c2)n1,6.31µM*,39.6
O=C(NCc1ccccn1)C1CN(C2CCCC2)C(=O)N1 (configuration not stated),x,-9.0
Cc1noc(C)c1[S+](=O)([O-])N1CCCC(C(=O)N2CCC(N3CCCC3=O)CC2)C1 (configuration not stated),x,-2.4
CCc1noc(-c2cccn3c(CNC(=O)CCc4ccc(OC)cc4)nnc23)n1,i,9.7
Cc1ccc(NC(=O)Cn2nc3c(cc2=O)CCCCC3)cc1C,i,9.7
COc1cccc(C(=O)NC2CCCN(Cc3ccc(-c4cccc(OC)c4)cc3)C2)c1 (configuration not stated),x,-9.1
CC1(C(=O)NC2CCOCC2)CCCc2cnc(NCc3ccccc3)nc21 (configuration not stated),39.8µM*,8.5
O=C(NCCN1CCCCC1)c1ccc(-c2nnc3ccc(NC(=O)C4CCC4)cn23)cc1,22.4µM*,-2.8
N#Cc1cccnc1N1CCN(c2nccc(N3CCCC(O)C3)n2)CC1 (configuration not stated),u,7.4
Cc1ccccc1C(=O)N1CC(N2C(=O)c3c(c(C)nn3-c3ccccc3)C2C)C1 (configuration not stated),x,-3.4
O=C(NC1CCN(c2cc(-c3ccc(F)cc3)[nH]n2)CC1)c1ccccc1Cl,i,-5.2
COc1ccccc1Nc1ccnc(N2CCC(C(=O)NCCCc3ccccc3)CC2)n1,x,12.7
COc1ccc(CCNC(=O)c2cc(-c3ccccc3F)nc3c2cnn3C)cc1,x,-0.6
CN(Cc1ccccc1)Cc1nnc2cc(-c3nc(-c4ccccc4)no3)ccn12,28.2µM*,19.1
c1cn(-c2ccc(-c3cscn3)cc2)c(-c2cc3n(n2)CCCNC3)n1,i,1.5
COc1ccc(-c2ccc3nnc(CNC(=O)c4cc(Cl)ccc4OC)n3n2)cc1,i,-8.9
COc1ccc(-c2nnc3ccc(N4CCC(c5ccccc5)CC4)nn23)nc1,35.5µM*,0.9
CCOCC(=O)N1CCC(Nc2cccn3ncnc23)CC1,15.8µM*,6.8
c1ccc(-c2nnc3ccc(NC4CCCCC4)nn23)nc1,u,-13.3
SMILES,KDM5B inhibitor,IP6K1 inhibitor
COc1ccc(NC(=O)c2ccc3c(c2)NC(C)(COc2ccc4[nH]ccc4c2)CO3)cn1 (configuration not stated),20µM*,-12.3
O=C(Cc1c[nH]c2ncc(-c3ccc(F)cc3)cc12)NCc1cccnc1,28.2µM*,-18.0
COCCn1c(=O)c2c(n1Cc1ccccc1)CN(Cc1cccc(C)n1)CC2,35.5µM*,8.1
COc1cccc(C(O)c2nc(C(=O)Nc3ccc(OC)c(OC)c3)c(C)o2)c1 (configuration not stated),i,-12.6
O=[N+]([O-])c1ccc(-c2nc(-c3ccc(F)cc3)c(-c3ccncc3)[nH]2)cc1,x,-13.9
O=C(C1CCCN(c2nc3ncccc3o2)C1)N1CCOCC1 (configuration not stated),39.8µM*,4.8
O=C(CCc1nc(-c2ccncc2)no1)Nc1ncc(Cc2ccccc2)s1,i,x
Clc1ccccc1CN1CC[C@H](c2nnc(-c3ccccc3)o2)C1,i,-7.5
COc1ccc(-c2nc(N3CCOCC3)cc3c2CN(Cc2ccccc2)C3=O)cn1,35.5µM*,10.8
COc1ccc(F)cc1-c1cccc(C(=O)NCCN[S+](=O)([O-])c2ccc(C)cc2)c1,x,-8.0
Cn1ncc2c(C(=O)NCCc3cccc(F)c3)cc(-c3ccccc3C(F)(F)F)nc21,x,3.3
COc1ccccc1-c1cccc(CN2CCC(N[S+](=O)([O-])c3c(C)noc3C)CC2)c1,x,-3.9
